Screening results as filed in PubChem BioAssay.
Pin1 inh = inhibitors of human Pin1; Q13526; Pin1 FP peptide displacement, HiFluor488, 10 min; Potency, µM (doses to about 115 µM), for inactives: top-dose activity, negative = inhibition, hits mostly inhibitors; actives 0.009% (n = 390,000); AID 504891; active means well fitted inhibition curve with a large enough effect in the polarisation, with a control signal flat, not every such curve was filed as active; inconclusive means small, poorly fitted or top-dose-only effect, or effect the other way, or a change in a side signal; inactive means no such curve, though single readings can be large or run the other way; the % refers to the polarisation; further: on the % scale 0 is the no-effect control and ±100 the full control effect
Target sequence (Q13526 whole entry, looked up): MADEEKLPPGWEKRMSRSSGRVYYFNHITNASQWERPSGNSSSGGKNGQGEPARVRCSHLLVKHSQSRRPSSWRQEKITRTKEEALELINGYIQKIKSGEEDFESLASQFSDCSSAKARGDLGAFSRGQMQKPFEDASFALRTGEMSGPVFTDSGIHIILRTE
GLP-1R inv ag = GLP-1 receptor (human) inverse agonism | P43220 | HEK293 GLP-1R CRE-luciferase, luminescence, 24 h; GLP-1R form is constitutively active | Potency, µM (highest dose often 38.3 µM), for inactives: at the top dose activity change, negative = inhibition, hits mostly inhibitors | actives 1.6% (n = 410,000); further: on the % scale 0 is the no-effect control and ±100 the full control effect; nearly all actives have a fitted effect of over 55% in size
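Inverse agonism was detected as reduced cAMP-driven luciferase luminescence after 24 h compound treatment. The cells were HEK293 clones expressing constitutively active human GLP-1R with the reporter. Reporter-only and GPR119 cell lines served as counterscreen controls.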
Tb PGK inh = blocks T. brucei phosphoglycerate kinase; P07378; PGK/GAPDH coupled, Kinase-Glo luminescence, 60 min; Potency, µM (doses to about 57.5 µM), inactives show at the highest dose activity change, negative = inhibition, most hits filed as inhibitors; actives 0.043% (n = 380,000); further: on the % scale 0 is the no-effect control and ±100 the full control effect; nearly all actives have a fitted effect of over 60% in size
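Recombinant glycosomal PGK reaction used 1,3-bisphosphoglycerate generated in-well by GAPDH (100nM final) in 100mM TEA pH 7.6, 5mM MgCl2, 0.01% Tween-20. After 60 minutes at room temperature, ATP was read by Kinase-Glo Plus luminescence end-point.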
Tb PFK inh = T. brucei PFK enzyme inhibition; O15648; T. brucei PFK, ADP-Glo luminescence; Potency, µM (top dose mostly 57.5 µM), inactives show at the top dose activity, negative = inhibition, hits mostly inhibitors; actives 0.17% (n = 330,000);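 further: 0% = uninhibited 1x PFK enzyme wells and -100% = no-enzyme wells; nearly all actives have a fitted effect of over 60% in size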
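Compounds were pin-transferred as a titration series up to 57 uM into substrate buffer (0.5 mM F6P, 0.1 mM ATP, pH 8.0), then 1.25 nM PFK was added and reactions ran 45 min before ADP-Glo detection.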
HEK293 tox = cytotoxic in the GLP-1 receptor inverse agonist counter-screen | HEK293 cAMP-luciferase reporter cells, luminescence, 24 h | actives 0.13% (n = 410,000) | AID 624418 | Potency, µM (top dose mostly 38.3 µM), for the others: top-dose activity change, negative = inhibition, hits mostly inhibitors;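 further: loss of luciferase light is scored as toxicity; on the % scale 0 is the no-effect control and ±100 the full control effect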
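Quantitative HTS format, 1536 wells, 200 cells/uL seeded. Compounds: 23 nL, 24 h, 37 °C. Detection: luciferase reagent, luminescence at 12 min RT; decreased signal taken as cytotoxic.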
GLP1R ag = agonists of human GLP-1 receptor. Potency, µM (doses to about 45.6 µM), inactives show at the top dose activation, hits mostly activators. P43220. AID 624172. HEK293 GLP-1R CRE-luciferase, luminescence, 4-6 h; cells express a hypersensitive GLP-1R form. actives 0.007% (n = 380,000); further: % of control where 0% means no effect
The depositor's hits bear a star. A selection: hits, their analogues and other compounds. The true share with any hit is near 1.8%. Unless noted, the call rests on the fitted dose curve; in most records, active means well fitted curve in the direction sought with a large enough effect; inconclusive means small, poorly fitted or top-dose-only effect, or another doubt; inactive means no such curve, though single readings can be large; an effect the other way counts as inactive or inconclusive. Potency means the concentration at half of the fitted maximal effect.

CCOc1ccccc1NC(=O)Cn1c(=O)ccc2cc(S(=O)(=O)N3CCC(C)CC3)ccc21 was read as Pin1 inh 11.6%, GLP-1R inv ag 13.5%, Tb PGK inh -1.8% and HEK293 tox 14.8%.
`CCOC(=O)C1=C(C)N=c2s/c(=C\c3ccc(OCC(=O)O)cc3)c(=O)n2C1c1ccc(Cl)cc1` (stereo not given) gave Pin1 inh inconclusive, GLP-1R inv ag 9.7%, Tb PGK inh inconclusive, Tb PFK inh inconclusive, HEK293 tox 4.1% and GLP1R ag -4.1%.
N#Cc1nc(Nc2cccc(-c3ccccc3)c2)nc(NC2CCCC2)n1 was read as Pin1 inh 12.4%.
For Cc1ccc(NC(=O)C2Cc3ccccc3N2C(=O)c2ccccc2)cc1Cl (stereo not given) the results were Pin1 inh 5.0%, GLP-1R inv ag 11.4%, Tb PGK inh -4.3% and HEK293 tox 6.9%.
Screening COc1ccc(C2c3[nH]c4ccccc4c3C[C@H]3C(=O)N(C4CCN(Cc5ccccc5)CC4)CC(=O)N23)cc1OC (stereo not given in full) returned Pin1 inh 8.0%, GLP-1R inv ag 12.6µM*, Tb PGK inh inactive, Tb PFK inh 5.3%, HEK293 tox -15.9% and GLP1R ag -4.7%.
Screening CC1(C(=O)Nc2ccccc2Cc2ccccc2)CCN1CCc1ccccc1 (stereo not given) returned GLP-1R inv ag 12.6µM*, HEK293 tox 6.1% and GLP1R ag -2.9%.
`O=C(Cn1c(=O)oc2cc(S(=O)(=O)N3CCCCC3)ccc21)NCc1ccc(Cl)cc1` gave Pin1 inh 5.1%, GLP-1R inv ag 12.6µM*, Tb PGK inh -10.0% and HEK293 tox -19.3%.
`C=CCc1cccc(/C=N/NC(=O)CNc2cccc3ccccc23)c1O` gave Pin1 inh -0.1%, GLP-1R inv ag inconclusive, Tb PGK inh 6.0%, Tb PFK inh -0.6%, HEK293 tox inconclusive and GLP1R ag 0.6%.
CC(CNC(=O)c1ccc2nc(Cc3ccccc3)oc2c1)c1ccccc1 (stereo not given) was read as Pin1 inh 4.8%, GLP-1R inv ag 11.2µM*, Tb PGK inh -3.3% and HEK293 tox -13.3%.
Cc1ccc(C(=O)c2cc(O)c(O)c([N+](=O)[O-])c2)cc1 was read as GLP1R ag -2.7%.
CC(=O)c1ccc(NC(=O)c2ccc3nc(-c4ccco4)c(-c4ccco4)nc3c2)cc1 was read as Pin1 inh 19µM*, GLP-1R inv ag inconclusive, Tb PGK inh inconclusive, Tb PFK inh -21.5%, HEK293 tox -21.2% and GLP1R ag -5.7%.
For Cc1c(CN2CCC(C(=O)Nc3ccc(Oc4ccccc4)nc3)CC2)cnn1C the results were Pin1 inh -5.0%, GLP-1R inv ag -4.9%, Tb PGK inh 6.9%, Tb PFK inh -0.1%, HEK293 tox 9.5% and GLP1R ag 5.3%.
For CC(=O)Oc1ccc(C2(c3ccc(OC(C)=O)cc3)Oc3ccccc3NC2=O)cc1 the results were GLP1R ag 5.3%.
Screening CCOc1ccc(NC(=S)NC(=O)C2CCCC2)cc1 returned Pin1 inh -2.6%, GLP-1R inv ag 10µM*, Tb PGK inh -8.1%, Tb PFK inh 0.2%, HEK293 tox 0.0% and GLP1R ag 11.6%.
Screening Cn1nc(-c2ccccc2)cc1NC(=O)c1ccccc1 returned Pin1 inh 0.3%, GLP-1R inv ag inconclusive, Tb PGK inh -1.2%, Tb PFK inh 0.0%, HEK293 tox -18.5% and GLP1R ag 1.2%.
For COc1ccccc1C(=O)Nc1ccc(-c2cc(C(F)(F)F)nn2-c2ccccc2)cc1 the results were Pin1 inh 2.1%, GLP-1R inv ag 5.62µM*, Tb PGK inh -0.2% and HEK293 tox inconclusive.
`Cc1ccc2oc(C(=O)Nc3ccc(S(=O)(=O)Nc4ncccn4)cc3)cc(=O)c2c1` gave Pin1 inh 7.2%, GLP-1R inv ag 9.2%, Tb PGK inh inactive and HEK293 tox -4.4%.
